Growth data for 39 compounds are collected here from PubChem BioAssay (NCI).

This is part of a sample that, as a whole, favours compounds with a hit. Of some 83,000 tested, about 20% had one in any assay.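 Activity criterion: percent growth below 10, measured after cells in 96-well plates were exposed to a single compound concentration for 48 hours.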 A number with no mark means an inactive call. Calls of active or inactive are those of the source.

Common to all, as to experiment: NCI-60 one-dose screen, 48 h (100 = growth as untreated, 0 = no growth, -100 = all killed)
Settings in all cases: 10 µM unless noted

Assay [1] concerns BT-549 breast.
In assay [2] the test system is MDA-MB-435 melanoma.
Assay [3] has as its system SW-620 colon.
Assay [4] deals with MCF7 breast.
Assay [5] concerns HCT-116 colon.
For assay [6], the system named is HCC-2998 colon.
The subject of assay [7] is KM12 colon.

As for `COc1ccc(C(=O)/C=C/c2ccc(OCc3ccc(Cl)cc3)c(OC)c2)cc1OC`, the growth in assay [1] was 62.1%; in assay [2], 79.4%; in assay [3], 43.1%; in assay [4] it was 20.4%; in assay [5], 20.8%; in assay [6], 84.3%.

Turning to `C#C[C@]1(O)CC[C@H]2[C@@H]3CC=C4c5sc(-c6ccc(F)cn6)nc5CC[C@]4(C)[C@H]3CC[C@@]21C`, the growth in assay [1] is 7.85% (active); in assay [2] it was 18.1%; in assay [3], 16.1%; in assay [4], 12.1%; in assay [5], 18.1%; in assay [6] it was 65.1%.

As to `COC(=O)C1CCCN(S(=O)(=O)/N=C2\NC(=O)NC2=C(Cl)Cl)C1` (stereo not drawn), the growth in assay [1] is 118%; in assay [2], 111%; in assay [3] it was 85.8%; in assay [4], 20.4%; in assay [5], 97.8%; in assay [6], 111%.

As for `Nc1cc(-c2c[nH]c3ccccc23)nc2cc(-c3c[nH]c4ccccc34)nn12`, the growth in assay [1] is 84.4%; in assay [2], 70.9%; in assay [3] it was -25.1% (active); in assay [4], 26.7%; in assay [5], 30.7%; in assay [6] it was 21%.

As to `CC(C)(C)Nc1nc2c(OCCc3ccccc3)cccn2c1-c1ccc(O)cc1`, the growth is 85.4% in assay [1]; 72.5% in assay [2]; 69% in assay [3]; 45.4% in assay [4]; 38.2% in assay [5]; 52.2% in assay [6].

Regarding `COc1cc(/C=C/C(=O)c2ccc(C(F)(F)F)cc2)ccc1Oc1nc(NCCO)nc(N2CCOCC2)n1`, the growth in assay [1] is 92.9%; in assay [2] it was 78.9%; in assay [3], -3.75% (active); in assay [4], 17%; in assay [5], -18.5% (active); in assay [6], 104%.

Turning to `COc1cccc(N2CCN(c3ncnc4c3[nH]c3ccc(F)cc34)C[C@@H]2C)c1`, the growth in assay [1] was -97% (active); in assay [2] it was -75.4% (active); in assay [3] it was -3.32% (active); in assay [4], 0.969% (active); in assay [5] it was -35.9% (active); in assay [6], 16.7%.

`COc1ccc2[nH]cc(-c3cc(N)n4nc(-c5c[nH]c6ccc(OC)cc56)cc4n3)c2c1`: the growth in assay [1] is 105%; in assay [2], -81.4% (active); in assay [3], -16% (active); in assay [4], 2.38% (active); in assay [5], -88.2% (active); in assay [6], -4.06% (active). The growth in assay [7] is -37.8% (active).

In the case of `N/C(=N\c1nc2c(Cl)cc(Cl)cc2s1)C(Cl)(Cl)Cl`, the growth is 110% in assay [1]; 75.6% in assay [2]; 60.6% in assay [3]; 24.8% in assay [4]; 51% in assay [5]; -1.09% (active) in assay [6].

`N#Cc1c(-c2ccc(Cl)cc2)nc(SCc2ccc(F)cc2)nc1N1CCNCC1`: the growth was 101% in assay [1]; 69.3% in assay [2]; -80.2% (active) in assay [3]; -19.3% (active) in assay [4]; -93.8% (active) in assay [5].

For the compound `N[C@@H](Cc1cn(-c2ccnc3ccccc23)nn1)C(=O)O`, the growth was 118% in assay [1]; 106% in assay [2]; 104% in assay [3]; 101% in assay [4]; 104% in assay [5]; 104% in assay [6].

Turning to `CS(=O)(=O)c1ccc(-c2nc3ccccn3c2C=Nc2ccc(Cl)cc2)cc1`, the growth was 74.3% in assay [1]; 56.7% in assay [2]; 63% in assay [3]; 87.7% in assay [4]; 52.1% in assay [5]; 95.8% in assay [6].

Regarding `CC1=C(C)C(=O)C(Nc2ccccc2)=C(Cl)C1=O`, the growth is 114% in assay [1]; 102% in assay [2]; 96.5% in assay [3]; 90.7% in assay [4]; 79.1% in assay [5].

As to `CC(C)NC(=O)c1cc(-c2ccc(NC(=O)Nc3ccc(N4CCOCC4)c(C(F)(F)F)c3)cc2)nc2cccnc12`, the growth in assay [1] was 66.7%; in assay [2], 67.9%; in assay [3], 79.7%; in assay [4], 37.2%; in assay [5] it was 63.9%; in assay [6], 106%.

Consider `COc1ccc(N/N=C/c2c(-c3ccc(S(C)(=O)=O)cc3)nc3ccccn23)cc1`, for which the growth is 60.5% in assay [1]; 34.1% in assay [2]; 30.1% in assay [3]; 24.3% in assay [4]; 32.5% in assay [5]; 49.3% in assay [6].

On to `O=C(N/N=C/c1ccc[nH]1)c1[nH]c2ccc(Br)cc2c1-c1ccccc1`, for which the growth in assay [1] was -12.5% (active); in assay [2], 2.21% (active); in assay [3], 22.8%; in assay [4] it was 3.98% (active); in assay [5], 0.0164% (active).

For the compound `C=CCSc1ccc2c(c1)C(N1CCNCC1)=Nc1ccccc1O2`, the growth was 106% [8.25 µM] in assay [1]; 68% [8.25 µM] in assay [2]; 73.4% [8.25 µM] in assay [3]; 59.2% [8.25 µM] in assay [4]; 55.1% [8.25 µM] in assay [5]; -14.8% [8.25 µM] (active) in assay [6].

Take `N#Cc1nc(-c2ccccc2)oc1S(=O)(=O)N1CCCCC1`: the growth in assay [1] was 85.7%; in assay [2] it was 68%; in assay [3], -12.8% (active); in assay [4], 29.2%; in assay [5] it was 21.2%; in assay [6], 105%.

`Oc1c(Cl)cc(Cl)c2ccc(CN3CCCCC3)nc12`: the growth in assay [1] is 89.1%; in assay [2], 42.1%; in assay [3], 30.4%; in assay [4], 28.9%; in assay [5], 21.3%; in assay [6], 65%. In addition, the growth in assay [7] was 30.7%.

For `Clc1ccc(Cc2nnc3sc(-c4cccnc4)nn23)cc1`, the growth in assay [1] was 95.5%; in assay [2], 101%; in assay [3], 99.1%; in assay [4], 88.7%; in assay [5] it was 101%; in assay [6], 105%.

As for `Cc1ccccc1NC(=O)/C=C/c1ccc(OCCOc2ccc3c(C)cc(=O)oc3c2)cc1`, the growth was 87.8% in assay [1]; 90.4% in assay [2]; 98.6% in assay [3]; 85.7% in assay [4]; 97.7% in assay [5]; 114% in assay [6].

In the case of `COc1cc(OC)c(C2C(Cl)C(=O)N2Nc2ncnc3ccccc23)cc1OC` (stereo not drawn), the growth is 89.6% in assay [1]; 96.2% in assay [2]; 108% in assay [3]; 83% in assay [4]; 96.5% in assay [5]; 111% in assay [6].

With `COc1cccc(-c2nn(-c3ccccc3)cc2-c2ccnc(N3CCN(C(=O)Nc4ccc(F)cc4)CC3)c2)c1`, the growth in assay [1] is 45.8%; in assay [2], 49.9%; in assay [3] it was 74.1%; in assay [4], 57.7%; in assay [5], 54.9%; in assay [6], 95.4%.

Consider `CCCCCCNC(=O)Oc1ccc(/C(=C(/C)c2ccccc2)c2ccc(OCCN3CCCCCC3)cc2)cc1`, for which the growth in assay [1] is 66.7%; in assay [2], 49.6%; in assay [3], -35.2% (active); in assay [4] it was 13.6%; in assay [5] it was 23.8%; in assay [6], 56.7%.

For the compound `COc1cc2cc(Oc3ccc(NC(=O)c4cccc(C(F)(F)F)c4)cc3)c(C)nc2cc1OCCN1CCCCC1`, the growth is 98.7% in assay [1]; -86.6% (active) in assay [2]; -71.7% (active) in assay [3]; 12.7% in assay [4]; 0.649% (active) in assay [5]; -17.7% (active) in assay [6].

Turning to `NS(=O)(=O)c1ccc(Nc2nc(SCC(=O)c3ccc(Cl)cc3)nc3ccccc23)cc1`, the growth is 112% in assay [1]; 97.5% in assay [2]; 93.3% in assay [3]; 83% in assay [4]; 101% in assay [5]; 123% in assay [6].

In the case of `c1ccc2c(NCCCn3ccnc3)c3oc4ccccc4c3nc2c1`, the growth in assay [1] is 21.6%; in assay [2] it was 3.7% (active); in assay [3], -16.9% (active); in assay [4], -11.4% (active); in assay [5], 6.12% (active); in assay [6], 0.465% (active).

For the compound `CN(C)CCCNc1c2ccc(Cl)cc2nc2c1oc1ccccc12`, the growth in assay [1] is 53.4%; in assay [2] it was -40.6% (active); in assay [3], -1.01% (active); in assay [4], -21.7% (active); in assay [5], -19.8% (active); in assay [6], -70.8% (active).

As to `O=C(CN1CCOCC1)NNc1ncnc2ccccc12`, the growth in assay [1] is 100%; in assay [2], 91.7%; in assay [3], -26% (active); in assay [4] it was 64.6%; in assay [5], 81.7%; in assay [6], 114%.

`C#Cc1nc(C2=C(C)C(OC(=O)CCC(=O)O)CC2)cs1` (stereo not drawn): the growth in assay [1] was 102%; in assay [2], 106%; in assay [3], 113%; in assay [4] it was 87.6%; in assay [5] it was 114%; in assay [6] it was 109%.

As for `CCOc1ccc([C@H]2C(C(=O)c3ccc(Cl)cc3)C3(N[C@@H]2c2ccccc2)C(=O)Nc2ccc(Br)cc23)cc1` (stereo partly drawn), the growth in assay [1] was 71.9%; in assay [2], 28.5%; in assay [3] it was 24.6%; in assay [4] it was 9.08% (active); in assay [5] it was 4.78% (active); in assay [6], 0.672% (active). Moreover, the growth in assay [7] was -10.8% (active).

On to `CC(=NNc1ncnc2ccccc12)c1ccc(S(C)(=O)=O)cc1`, for which the growth is 105% in assay [1]; 106% in assay [2]; 104% in assay [3]; 87.5% in assay [4]; 100% in assay [5]; 111% in assay [6].

As to `O=c1/c(=C\c2ccc(-c3ccccc3)o2)sc2nc(-c3ccccc3)nn12`, the growth is 119% in assay [1]; 101% in assay [2]; 104% in assay [3]; 99.1% in assay [4]; 103% in assay [5]; 113% in assay [6].

As to `COc1ccc(NC2=C(Cl)C(=O)C(C)=C(C)C2=O)cc1OC`, the growth is 108% in assay [1], 103% in assay [2], 101% in assay [3] and 77.8% in assay [4].

For `O=C1c2c(c3c4cc(Br)ccc4[nH]c3c3ccc4ccccc4c23)C(=O)N1CCO`, the growth was 105% in assay [1]; 94.8% in assay [2]; 75.9% in assay [3]; 34.3% in assay [4]; 84.2% in assay [5]; 103% in assay [6].

As to `CC(C)(C)OC(=O)N1C(=O)c2c(c3c4ccccc4[nH]c3c3ccc4ccccc4c23)C1=O`, the growth is 61.7% in assay [1]; 40.3% in assay [2]; 57.2% in assay [3]; 34.5% in assay [4]; 58.8% in assay [5]; 82.6% in assay [6].

Consider `Cc1nc(-c2cc3ccccc3oc2=O)ccc1C(=O)/C=C/c1ccccn1`, for which the growth in assay [1] was 82.5%; in assay [2], 70.8%; in assay [3], 1.33% (active); in assay [4] it was 8.39% (active); in assay [5] it was -21% (active); in assay [6], 66.6%.

Regarding `COC(=O)C1CN(S(=O)(=O)/N=C2\NC(=O)NC2=C(Cl)Cl)C1`, the growth is 110% in assay [1]; 107% in assay [2]; 114% in assay [3]; 34.1% in assay [4]; 111% in assay [5]; 121% in assay [6].

As to `Cn1ccnc1C(=O)/C=C/c1ccc(NC(=O)Nc2ccc(F)cc2)cc1`, the growth in assay [1] was 30.1%; in assay [2], 35.4%; in assay [3] it was 42.1%; in assay [4], 10.3%; in assay [5] it was 17.1%; in assay [6], 29.8%. The growth in assay [7] is 36.5%.
